Laboratory results published in PubChem BioAssay (NCATS).
Values joined by “and” are separate entries in the source; they are usually repeats but may differ in a detail not shown here. Equal entries are not always repeated. Unmarked numbers belong to inactive results. Records with an inconclusive call do not appear. Entries that show only a call come without a potency. Active and inactive are the calls of the source. Unless noted, calls come from the whole dose curve; as a rule, active = well fitted curve in the direction sought with a large enough effect; inconclusive = small, poorly fitted or top-dose-only effect, or another doubt; inactive = no such curve, though single readings can be large; an effect the other way counts as inactive or inconclusive.

Legend:
HeLa = test: Primary qHTS to identify gynecologic anti-cancer compounds using libraries of approved drugs and bioactive compounds (AID 1345084); conditions: Gynecologic cancer cell panel viability, ATPlite luminescence, 48 h; series mostly up to 57.5 µM; note: nearly all actives have a fitted effect of over 55% in size; note: potency is the fitted concentration of half-maximal effect
Procedure, shortened: (§1)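 Measured: luminescence after ATPlite addition (15 min, RT). Exposure: 48 h, 37 C, 5% CO2.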

Hek293T = test: as above; conditions: Gynecologic cancer cell panel viability, ATPlite luminescence, 48 h, control line for the selectivity index; series mostly up to 57.5 µM
Procedure, shortened: as §1

JEG-3 = test: as above; conditions: Gynecologic cancer cell panel viability, ATPlite luminescence, 48 h; series mostly up to 57.5 µM
Procedure, shortened: as §1

OV90 = test: as above; conditions: Gynecologic cancer cell panel viability, ATPlite luminescence, 48 h; series mostly up to 57.5 µM
Procedure, shortened: as §1

PA-1 = test: as above; conditions: Gynecologic cancer cell panel viability, ATPlite luminescence, 48 h; series mostly up to 57.5 µM
Procedure, shortened: as §1

SKOV3 = test: as above; conditions: Gynecologic cancer cell panel viability, ATPlite luminescence, 48 h; series mostly up to 57.5 µM
Procedure, shortened: as §1

Tov-21-G = test: as above; conditions: Gynecologic cancer cell panel viability, ATPlite luminescence, 48 h; series mostly up to 57.5 µM
Procedure, shortened: as §1

Tov112D = test: as above; conditions: Gynecologic cancer cell panel viability, ATPlite luminescence, 48 h; series mostly up to 57.5 µM
Procedure, shortened: as §1

[1] = molecular target: Nuclear receptor subfamily 1 group I member 2 (Rattus norvegicus) (UniProt Q9R1A7); test: qHTS assay for small molecule activators of the rat pregnane X receptor (rPXR) signaling pathway (AID 651751; call rule not given here); conditions: rPXR reporter cells, luciferase (One-Glo), 24 h
[2] = qHTS assay for small molecule activators of the human pregnane X receptor (PXR) signaling pathway (AID 720659; call rule not given here)
astro = test: Drug repurposing screens with cells derived from glioblastoma tumor samples (AID 1345199); conditions: viability, ATP luminescence, 48 h; series mostly up to 45.9 µM; note: nearly all actives have a fitted effect of over 40% in size; note: potency is the fitted concentration of half-maximal effect
Procedure, shortened: (§2)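 Primary testing used CD133+ neurospheres from four GBM patients, seven concentrations, 48 h exposure and ATP-based viability; confirmation added three slower-growing patient lines.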

[3] = as above; conditions: GBM patient neurospheres viability, ATP luminescence, 48 h
Procedure, shortened: as §2

[4] = qHTS assay to identify inhibitors of the type 1 interferon - major histocompatibility complex class I in skeletal muscle: Counter screen cell viability and HiBit confirmation (AID 1347412); conditions: iHSKM muscle cells + IFN-b, HiBiT or CellTiter-Glo, 24 h; Potency: HiBiT; Viability, at 45.9 µM (top of the series); note: potency is the fitted concentration of half-maximal effect; nearly all actives have a fitted effect of over 60% in size
Procedure, shortened: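 HLA-B*08:01–HiBiT knock-in immortalized human myoblasts (C25cl48) stimulated with 4.0 ng/ml human IFN-beta and dosed with compound in a 12-point 1:3 titration (top final 46 uM). After 24 hrs at 37 C, HiBiT lytic luminescence or CellTiter Glo ATP read out.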

[5] = at 45.9 µM (top of the series), tumour line B
[6] = at 45.9 µM (top of the series), tumour line D
[7] = at 46.1 µM (top of the series), tumour line C

Nuclear receptor subfamily 1 group I member 2 (Rattus norvegicus), sequence (Q9R1A7 whole entry, looked up): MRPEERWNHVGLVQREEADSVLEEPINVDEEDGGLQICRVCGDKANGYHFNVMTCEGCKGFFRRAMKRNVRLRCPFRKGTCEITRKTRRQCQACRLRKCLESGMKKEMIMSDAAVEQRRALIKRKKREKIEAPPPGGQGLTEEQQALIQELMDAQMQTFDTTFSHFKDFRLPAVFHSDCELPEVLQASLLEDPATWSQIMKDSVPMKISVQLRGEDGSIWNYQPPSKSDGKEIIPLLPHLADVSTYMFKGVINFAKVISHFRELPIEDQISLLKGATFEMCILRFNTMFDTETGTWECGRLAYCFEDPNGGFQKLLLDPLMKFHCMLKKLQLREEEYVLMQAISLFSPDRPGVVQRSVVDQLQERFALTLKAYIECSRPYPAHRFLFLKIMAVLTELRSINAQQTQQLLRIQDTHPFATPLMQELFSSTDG

For `Cn1cnc([N+](=O)[O-])c1Sc1ncnc2nc[nH]c12`, the Potency (HeLa) was 1.41 µM (active), the Potency (Hek293T) was 15.8 µM (active) and 28.2 µM (active) and the Potency (JEG-3) was 3.16 µM (active). For the same compound, the Potency (OV90) was 3.98 µM (active) and 7.08 µM (active), the Potency (PA-1) was 1.12 µM (active) and 7.08 µM (active) and the Potency (SKOV3) was “inactive”. The Potency (Tov-21-G) was 1.12 µM (active) and 3.16 µM (active), the Potency (Tov112D) was 5.62 µM (active) and 7.08 µM (active) and the max response [1] was -0.454% and -2.45%. The outcome [2] was “inactive”.

For `C1COC(NC(C2CC2)C2CC2)=N1`, the Potency (HeLa) was “inactive”, the Potency (Hek293T) was “inactive” and the Potency (JEG-3) was “inactive”. For the same compound, the Potency (OV90) was “inactive”, the Potency (PA-1) was “inactive” and the Potency (SKOV3) was “inactive”. The Potency (Tov-21-G) was “inactive”, the Potency (Tov112D) was “inactive” and the Potency (astro) was “inactive”.

With `COc1ccc(CCN2CCN(CCCc3ccccc3)CC2)cc1OC` the Potency (HeLa) was “inactive”, the Potency (Hek293T) was “inactive” and the Potency (JEG-3) was “inactive”. The Potency (OV90) was “inactive”, the Potency (PA-1) was “inactive” and the Potency (SKOV3) was “inactive”. For the same compound, the Potency (Tov112D) was “inactive”.

For `C#Cc1cccc(Nc2ncnc3cc(OCCOC)c(OCCOC)cc23)c1`, the Potency (HeLa) was “inactive”, the Potency (Hek293T) was “inactive” and the Potency (JEG-3) was “inactive”. For the same compound, the Potency (OV90) was “inactive”, the Potency (PA-1) was “inactive” and the Potency (SKOV3) was 10 µM (active). For the same compound, the Potency (Tov112D) was “inactive”.

In the case of `CC(C)(C)NCC(O)c1ccc(O)c(CO)c1` (stereo unspecified), the Potency (HeLa) is reported as “inactive”, the Potency (Hek293T) is reported as “inactive” and the Potency (JEG-3) is reported as “inactive”. The Potency (OV90) was “inactive”, the Potency (PA-1) was “inactive” and the Potency (Tov-21-G) was “inactive”. For the same compound, the Potency (Tov112D) was “inactive”, the activity, negative = cell killing [3, 5] was -3.69% and the activity, negative = cell killing [3, 6] was -16.6%. For the same compound, the activity, negative = cell killing ([3]; at 46 µM (top of the series), tumour line A) was -18.1%, the activity, negative = cell killing [3, 7] was -6.46% and the Potency (astro) was “inactive”.

In the case of `CCn1cc(C(=O)O)c(=O)c2cc(F)c(N3CCNC(C)C3)c(F)c21` (stereo unspecified), the Potency (HeLa) is reported as “inactive”, the Potency (Hek293T) is reported as “inactive” and the Potency (JEG-3) is reported as “inactive”. The Potency (OV90) was “inactive”, the Potency (PA-1) was “inactive” and the Potency (SKOV3) was “inactive”. For the same compound, the Potency (Tov-21-G) was “inactive”, the Potency (Tov112D) was “inactive” and the Potency (astro) was “inactive”.

With `COc1ccccc1[C@H](c1cccc2ccccc12)[C@@](C)(C#N)C(=O)N1CCC(c2cccc(C(F)(F)F)c2)CC1` the Potency (HeLa) was “inactive”, the Potency (Hek293T) was “inactive” and the Potency (JEG-3) was “inactive”. For the same compound, the Potency (OV90) was “inactive”, the Potency (PA-1) was “inactive” and the Potency (Tov-21-G) was “inactive”. The Potency (Tov112D) was “inactive”.

With `CC1(C)CNc2cc(NC(=O)c3cccnc3NCc3ccncc3)ccc21` the Potency (HeLa) was “inactive”, the Potency (Hek293T) was “inactive” and the Potency (JEG-3) was “inactive”. The Potency (PA-1) was “inactive”, the Potency (SKOV3) was “inactive” and the Potency (Tov-21-G) was “inactive”. For the same compound, the Potency (Tov112D) was “inactive”.

In the case of `O=C1CCc2cc(OCCCCc3nnnn3C3CCCCC3)ccc2N1`, the Potency (HeLa) is reported as “inactive”, the Potency (Hek293T) is reported as “inactive” and the Potency (JEG-3) is reported as “inactive”. The Potency (PA-1) was “inactive”, the Potency (SKOV3) was “inactive” and the Potency (Tov-21-G) was “inactive”. For the same compound, the Potency (Tov112D) was “inactive”, the activity, negative = cell killing [3, 5] was -16.9% and the activity, negative = cell killing [3, 6] was -10.7%. For the same compound, the activity, negative = cell killing [3, 7] was -10.2% and the Potency (astro) was “inactive”.

For `O=C(Nc1cccnc1)N1CCC(Cc2cccc(Oc3ccc(C(F)(F)F)cn3)c2)CC1`, the Potency (HeLa) was “inactive” and the Potency (PA-1) was “inactive”.

For `CS(=O)(=O)c1cccc(CNc2nc(Nc3ccc4c(c3)CCC(=O)N4)ncc2C(F)(F)F)c1`, the Potency (Hek293T) was “inactive”, the Potency (OV90) was “inactive” and the Potency (Tov112D) was “inactive”. For the same compound, the Potency [4] was 11.1 µM (active).

In the case of `CCOC(=O)N1CCC(=C2c3ccc(Cl)cc3CCc3cccnc32)CC1`, the Potency (Hek293T) is reported as “inactive”, the Potency (JEG-3) is reported as “inactive” and the Potency (OV90) is reported as “inactive”. The activity, negative = cell killing [3, 5] was -28.2%, the activity, negative = cell killing [3, 7] was -20.3% and the Potency ([3]; tumour line A) was 10 µM (active).
